The nature of experiment [1]: Primary qHTS for inhibitors of nuclear receptor binding SET domain protein 2 (NSD2) in an isogenic RCH-ACV NSD2 p.E1099K mutant (9B) (AID 1645876). Note: nearly all actives have a fitted effect of over 70% in size. Note: potency is the fitted concentration of half-maximal effect. On the technique in general: In qHTS, concentration-response curves come from the screen itself.
A short description of experiment [2]: Primary qHTS for inhibitors of nuclear receptor binding SET domain protein 2 (NSD2) in an RCH-ACV wild type WT cells (2C) (AID 1645877). Note: nearly all actives have a fitted effect of over 70% in size. Note: potency is the fitted concentration of half-maximal effect.
The target in experiment [3] is Glutathione peroxidase 1 (Homo sapiens) (UniProt P07203). Description: Primary qHTS Assay for Inhibitors of Recombinant Selenoprotein Glutathione Peroxidase 1 (GPX1) (AID 1845191). Note: nearly all actives have a fitted effect of over 65% in size. Put shortly:
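10 nM GPX1 + cpd, 30 min RT; start w/ 1 mM GSH, 0.5 mM cumene hydroperoxide, 0.5 mM NADPH, 100 nM GR, 0.01% BSA; buffer 50 mM Tris-HCl pH 7.5, 2 mM EDTA, 150 mM NaCl; Fl 340/450, 0 & 15 min.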

For experiment [4], the target named is Phospholipid hydroperoxide glutathione peroxidase GPX4 (Homo sapiens) (UniProt P36969). Kind of experiment: Primary qHTS Assay for Inhibitors of Recombinant Selenoprotein Glutathione Peroxidase 4 (GPX4) (AID 1845192). Note: nearly all actives have a fitted effect of over 65% in size. Note: potency is the fitted concentration of half-maximal effect. The method in brief:
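NADPH consumption, followed by fluorescence at 340/450 nm between 0 and 15 min, reports GPX4 activity via coupled glutathione reductase (100 nM). Enzyme 200 nM was pre-exposed to compound 30 min; 0.5 mM cumene hydroperoxide and 1 mM GSH served as substrates.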

Experiment [5] is described as follows: qHTS drug screen for cell cycle checkpoint inhibitors in PARPi-resistant BRCA-mutant ovarian cancer cell lines. (AID 1963452; calls by dose curve; note: potency is the fitted concentration of half-maximal effect). The note with it: PEO1/OlaR viability, CellTiter-Glo luminescence, 96 h; for Z-AUC: stronger effect = lower value. Put shortly:
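PEO1, PEO4 and PEO1/OlaR ovarian cancer cells, 600 per well, exposed 96 h at 37C to a dilution series. Viability read by CellTiter-Glo luminescence, normalized to DMSO and empty wells; activity summarized as Z-AUC.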

The nature of experiment [6]: NCATS anti-infectives library activity on HEK293 viability as a counter-qHTS vs the C. elegans viability qHTS (AID 1745854).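 Note: HEK293 cells exposed to compounds for 24 hr before the viability read; % is set by controls: 0 for no effect and ±100 for the full control effect.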 The method in brief:
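Compounds were acoustically plated (several concentrations, 1:5, final up to 41.7 uM), then 1500 HEK293 cells added per well and incubated 24 hr at 37C, 5% CO2. CellTiter-Glo was added and luminescence read after 10 min.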

Setting [7] is: measured here: PEO1 parental Z-AUC.

17 compounds from PubChem BioAssay (NCATS) can be followed below.

Values joined by “and” are separate entries in the source; they are usually repeats but may differ in a detail not shown here. Equal entries are not always repeated. Records with an inconclusive call do not appear. More than one record can exist for a structure, and the calls need not agree. Active and inactive are the calls of the source. Unless noted, calls come from the whole dose curve; as a rule, active = well fitted curve in the direction sought with a large enough effect; inconclusive = small, poorly fitted or top-dose-only effect, or another doubt; inactive = no such curve, though single readings can be large; an effect the other way counts as inactive or inconclusive.

Sequence of Phospholipid hydroperoxide glutathione peroxidase GPX4 (Homo sapiens) (P36969 whole entry, looked up): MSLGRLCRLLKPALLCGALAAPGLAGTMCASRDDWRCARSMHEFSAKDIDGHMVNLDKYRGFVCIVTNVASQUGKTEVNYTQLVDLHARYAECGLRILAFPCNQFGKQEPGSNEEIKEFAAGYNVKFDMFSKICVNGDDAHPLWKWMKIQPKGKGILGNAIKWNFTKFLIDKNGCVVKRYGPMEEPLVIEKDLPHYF
Sequence of Glutathione peroxidase 1 (Homo sapiens) (P07203 whole entry, looked up): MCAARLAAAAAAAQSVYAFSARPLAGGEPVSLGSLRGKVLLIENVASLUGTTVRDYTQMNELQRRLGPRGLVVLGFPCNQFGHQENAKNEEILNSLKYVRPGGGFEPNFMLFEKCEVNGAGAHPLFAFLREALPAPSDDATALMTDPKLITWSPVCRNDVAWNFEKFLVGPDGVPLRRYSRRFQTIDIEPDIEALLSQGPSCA

For `O=C(NO)C1(CS(=O)(=O)c2ccc(Oc3ccc(Cl)cc3)cc2)CCOCC1`, the Potency in experiment [1] and in experiment [2] was 16.6 µM (active) throughout. In addition, the Potency entry in experiment [3] and in experiment [4] was “inactive” in each case. Besides, the Z-AUC in experiment [5] was 1.18 (inactive); in experiment [5] (setting [7]), 0.196; in experiment [5] (measured here: PEO4 Z-AUC), 0.465.
Consider `N#Cc1cccnc1N1CCN(C(=O)c2cccc(Cc3n[nH]c(=O)c4ccccc34)c2)CC1`, for which the results for the Potency in experiment [1] and in experiment [2] were 0.0332 µM (active) and 0.0209 µM (active), respectively. The Potency result in experiment [3] and in experiment [4] was “inactive” each time. Besides, the Z-AUC in experiment [5] is -1.35 (inactive); in experiment [5] (setting [7]), -2.79; in experiment [5] (measured here: PEO4 Z-AUC), -1.63.
With `N#Cc1c(N)nc(N)nc1N[C@H](c1nc2c(F)ccc(Cl)c2c(=O)n1-c1cccnc1)C1CC1`, the Potency in experiment [1] and in experiment [2] was 0.417 µM (active) in each case. The Potency entry in experiment [3] and in experiment [4] was “inactive” throughout. Besides, the figures for the Z-AUC in experiment [5], in experiment [5] (setting [7]) and in experiment [5] (measured here: PEO4 Z-AUC) were -1.77 (inactive), -0.776 and -0.121, respectively.
On to `C/C=C/C[C@@H](C)C(=O)[C@H]1C(=O)N[C@@H](C(C)C)C(=O)N(C)CC(=O)N(C)[C@@H](CC(C)C)C(=O)N[C@@H](C(C)C)C(=O)N(C)[C@@H](CC(C)C)C(=O)N[C@@H](C)C(=O)N[C@H](C)C(=O)N(C)[C@@H](CC(C)C)C(=O)N(C)[C@@H](CC(C)C)C(=O)N(C)[C@@H](C(C)C)C(=O)N1C`, for which the Potency result in experiment [1], in experiment [2], in experiment [3] and in experiment [4] was “inactive” in each case. In addition, the Z-AUC in experiment [5] was -0.152 (inactive); in experiment [5] (setting [7]), -0.111; in experiment [5] (measured here: PEO4 Z-AUC) it was 0.176.
As for `N#Cc1ccc(Cn2cncc2CN2CCN(c3cccc(Cl)c3)C(=O)C2)cc1`, the Potency in experiment [1] is 4.68 µM (active); in experiment [2], 2.63 µM (active). For the same compound, the Potency result in experiment [3] and in experiment [4] was “inactive” each time. The Z-AUC in experiment [5] is -0.462 (inactive); in experiment [5] (setting [7]), -0.168; in experiment [5] (measured here: PEO4 Z-AUC), -0.142.
For `Cc1ccc(Sc2ccccc2N2CCNCC2)c(C)c1`, the Potency in experiment [1] is 10.5 µM (active); in experiment [2] it was 7.42 µM (active). The Potency result in experiment [3] and in experiment [4] was “inactive” throughout. For the same compound, the Z-AUC is 0.87 (inactive) in experiment [5], 0.0255 in experiment [5] (setting [7]) and -0.0248 in experiment [5] (measured here: PEO4 Z-AUC).
With `COc1ccc(Oc2cc(NCCC(F)(F)F)c3ncc(-c4ccc(C(=O)NC5CC5)c(C)c4)n3n2)c(F)c1F`, the results for the Potency in experiment [1] and in experiment [2] were 0.0235 µM (active) and 0.0148 µM (active), respectively. Moreover, the Potency result in experiment [3] and in experiment [4] was “inactive” each time. For the same compound, the Z-AUC in experiment [5] was 1.26 (inactive); in experiment [5] (setting [7]) it was 0.0575; in experiment [5] (measured here: PEO4 Z-AUC), -0.837.
As to `CC[C@@H]1[C@H](F)C(=O)N[C@@H]1COc1nccc2cc(C(N)=O)c(OC)cc12`, the values for the Potency in experiment [1], in experiment [2] and in experiment [4] were 14.8 µM (active), 10.5 µM (active) and 18 µM (active), respectively. For the same compound, the Potency entry in experiment [3] was “inactive”. Also, the Z-AUC in experiment [5] is -0.948 (inactive); in experiment [5] (setting [7]), -0.251; in experiment [5] (measured here: PEO4 Z-AUC), 0.0982.
With `C/C=C/C/C=C/CCC(=O)[C@H]1O[C@H]1C(N)=O`, the Potency was 11.8 µM (active) in experiment [1] and 13.2 µM (active) in experiment [2]. In addition, the Potency entry in experiment [3] and in experiment [4] was “inactive” in each case. Further, the results for the Z-AUC in experiment [5], in experiment [5] (setting [7]) and in experiment [5] (measured here: PEO4 Z-AUC) were -0.297 (inactive), -0.147 and -0.049, respectively.
As to `Nc1cc(C(F)(F)F)c(-c2nc(N3CCOCC3)nc(N3CCOCC3)n2)cn1`, the figures for the Potency in experiment [1] and in experiment [2] were 0.742 µM (active) and 0.525 µM (active), respectively. For the same compound, the Potency result in experiment [3] and in experiment [4] was “inactive” each time. Also, the Z-AUC is -0.884 (inactive) in experiment [5], -0.21 in experiment [5] (setting [7]) and -0.177 in experiment [5] (measured here: PEO4 Z-AUC).
`C[C@H](NC(=O)c1c(N)nn2cccnc12)c1cc2cccc(C#Cc3cnn(C)c3)c2c(=O)n1-c1ccccc1`: the Potency was 1.62 µM (active) in experiment [1] and 3.62 µM (active) in experiment [2]. The Potency result in experiment [3] and in experiment [4] was “inactive” each time. The Z-AUC in experiment [5] is -0.378 (inactive); in experiment [5] (setting [7]), 0.564; in experiment [5] (measured here: PEO4 Z-AUC), 0.799.
For `CCc1ccc2nc(Nc3cc(Cc4ccccc4)nc(NC4CCC(O)CC4)n3)sc2c1` (configuration not stated), in experiment [2], the Potency was 23.5 µM (active). Besides, the Potency result in experiment [3] is “inactive”.
Take `O=C(O/N=C1\c2ccccc2-c2nc3ccccc3nc21)c1ccco1`: in experiment [1], the Potency was 18.4 µM (active). Also, the Potency result in experiment [3] was “inactive”.
Regarding `CCOC(=O)C1=CCCCC1S(=O)(=O)Nc1ccc(F)cc1Cl` (configuration not stated), the Potency is 20.9 µM (active) in experiment [1] and 18.6 µM (active) in experiment [2]. Moreover, the Potency entry in experiment [3] is “inactive”. Moreover, the results for the Z-AUC in experiment [5], in experiment [5] (setting [7]) and in experiment [5] (measured here: PEO4 Z-AUC) were 1.33 (inactive), 1.11 and 1.15, respectively.
Turning to `Cn1cc(C2=C(c3cn(C)c4cc([N+](=O)[O-])ccc34)C(=O)NC2=O)c2ccccc21`, the Potency is 0.525 µM (active) in experiment [1] and 0.417 µM (active) in experiment [2]. The Z-AUC in experiment [5] is -0.69 (inactive); in experiment [5] (setting [7]) it was -0.95; in experiment [5] (measured here: PEO4 Z-AUC) it was -1.21.
Turning to `CCC[C@H](NC(=O)[C@@H]1[C@H]2CCC[C@H]2CN1C(=O)[C@@H](NC(=O)[C@@H](NC(=O)c1cnccn1)C1CCCCC1)C(C)(C)C)C(=O)C(=O)NC1CC1`, the Potency in experiment [2] is 5.9 µM (active). The outcome in experiment [6] was inactive. For the same compound, the Potency entry in experiment [3] and in experiment [4] was “inactive” each time. The Z-AUC is 1.49 (inactive) in experiment [5], 0.769 in experiment [5] (setting [7]) and 0.725 in experiment [5] (measured here: PEO4 Z-AUC).
With `CN[C@H]1CN(c2ccc3c(=O)c(C(=O)O)cn(-c4nccs4)c3n2)C[C@@H]1OC`, the Potency was 0.135 µM (active) in experiment [1], 0.0762 µM (active) in experiment [2] and 1.59 µM (active) in experiment [5]. Also, the Potency result in experiment [3] and in experiment [4] was “inactive” each time. The Z-AUC in experiment [5] is -0.941 (inactive); in experiment [5] (setting [7]), -1.7 and -1.57; in experiment [5] (measured here: PEO4 Z-AUC), -1.25 and -1.14.
